The whole screen tested about 310,000 compounds, of which about 14,000 (4.5%) showed an effect of 50% or more. Effects have a minus sign here. Only a selection was taken, and strong results are over-represented in it overall.
These compounds were tested against human ether-à-go-go-related gene (hERG) potassium channel (human, UniProt Q12809) (assay: primary screen, population patch clamp on CHO cells stably expressing hERG; higher = less effect of the substance).
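Further: peak tail current of the secondary pulse compared with the same well before compound.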

Chain of human ether-à-go-go-related gene (hERG) potassium channel (Q12809 whole entry, looked up): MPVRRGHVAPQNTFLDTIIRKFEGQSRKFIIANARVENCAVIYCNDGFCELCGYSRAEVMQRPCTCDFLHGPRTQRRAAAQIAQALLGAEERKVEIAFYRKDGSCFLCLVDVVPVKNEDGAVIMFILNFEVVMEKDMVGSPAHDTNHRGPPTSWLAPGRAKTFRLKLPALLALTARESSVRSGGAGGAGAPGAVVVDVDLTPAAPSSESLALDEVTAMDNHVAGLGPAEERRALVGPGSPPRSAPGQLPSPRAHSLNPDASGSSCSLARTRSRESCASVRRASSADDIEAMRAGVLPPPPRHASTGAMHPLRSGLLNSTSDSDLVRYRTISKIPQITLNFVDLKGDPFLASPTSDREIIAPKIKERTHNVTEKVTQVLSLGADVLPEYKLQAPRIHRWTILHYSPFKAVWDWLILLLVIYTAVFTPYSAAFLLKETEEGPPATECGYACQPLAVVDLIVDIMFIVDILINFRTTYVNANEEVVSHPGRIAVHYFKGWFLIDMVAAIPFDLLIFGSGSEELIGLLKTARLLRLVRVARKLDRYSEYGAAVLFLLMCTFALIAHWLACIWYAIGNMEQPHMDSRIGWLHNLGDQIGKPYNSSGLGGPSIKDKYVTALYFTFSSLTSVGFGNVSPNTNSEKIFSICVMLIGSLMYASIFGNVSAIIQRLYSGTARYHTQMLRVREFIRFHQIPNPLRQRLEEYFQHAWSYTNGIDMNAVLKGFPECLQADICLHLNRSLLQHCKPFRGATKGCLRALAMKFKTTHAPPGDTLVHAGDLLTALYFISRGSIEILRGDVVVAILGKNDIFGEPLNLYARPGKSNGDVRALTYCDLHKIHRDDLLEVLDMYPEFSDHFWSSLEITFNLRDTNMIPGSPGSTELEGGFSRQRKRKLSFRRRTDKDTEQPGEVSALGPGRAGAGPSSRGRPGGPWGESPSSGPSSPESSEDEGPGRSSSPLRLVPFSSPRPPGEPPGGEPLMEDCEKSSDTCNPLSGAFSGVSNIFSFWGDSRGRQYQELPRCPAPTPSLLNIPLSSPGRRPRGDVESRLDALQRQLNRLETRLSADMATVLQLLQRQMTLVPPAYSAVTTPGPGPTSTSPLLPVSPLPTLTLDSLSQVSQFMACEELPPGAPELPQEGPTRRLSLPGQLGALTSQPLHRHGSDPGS

Structure (SMILES) | hERG current change (%, negative = inhibition) at 10uM
CCc1ccccc1NC(=O)CSc1nc(-c2ccccc2)nn1C(=O)c1cccc([N+](=O)[O-])c1 | -0.129%
O=C(CN1CCN(c2ccccc2)CC1)N/N=C/c1cccc(F)c1 | 4.27%
O=C(NC1CCCN(Cc2ccccc2F)C1)c1cccc(N2CCCC2=O)c1 (stereo not shown) | 4.16%
O=C(N/C(=C/c1ccc(Br)cc1)C(=O)N1CCOCC1)c1ccco1 | -24.1%
O=C(c1ccc(Br)o1)N1CCN(C/C=C/c2ccccc2)CC1 | -61.8%
FC(F)(F)c1cccc(NCc2n[nH]c(=S)n2C2CCCCC2)c1 | 41.2%
CCOc1ccc(Cl)cc1CNCCc1ccc(F)cc1.Cl | -48%
CCOC(=O)C1CCCN(C(=O)c2ccc(C)c(S(=O)(=O)N3CCCCC3)c2)C1 (stereo not shown) | -25.3%
CN1CC(C(=O)c2ccc(Cl)cc2)C(c2ccc(Cl)cc2Cl)C1 (stereo not shown) | -49.2%
CC(C)CN(C(=O)COC(=O)c1ccc(-c2ccccc2)cc1)C1CCS(=O)(=O)C1 (stereo not shown) | 17.5%
O=C(COC(=O)Cc1cccc2ccccc12)Nc1ccccc1-c1ccccc1 | 9.26%
COCCN(C(=O)CC1C(=O)NCCN1Cc1ccc(-c2ccccc2)cc1)C(C)C (stereo not shown) | 1%
CCOc1cc(N2CCOCC2)c(OCC)cc1NC(=O)c1nc2nc(C)cc(C)n2n1 | 18.4%
Cc1ccc(-c2[nH]ncc2CN2CCN(C(=O)c3cccs3)CC2)cc1C | -62.5%
Cl.O=C(CN1CCCCCC1)Nc1ccc(Oc2ccccc2)cc1 | -78.6%
O=C(CNC(=O)c1cc2c(n(-c3ccccc3)c1=O)CCCC2=O)c1ccccc1 | -38.5%
CCC(C)NC(=O)CCc1nc2ccccc2n1-c1ccccc1 (stereo not shown) | 2.77%
CCCOC(=O)c1cccc(NC(=O)C(C)(C)C)c1 | 1.43%
CCOc1cc(-c2nc3c(C)cccn3c2NCC2CCCO2)ccc1O.CNC.Cl (stereo not shown) | -43.9%
CC1CC(C)CN(C(=S)SCc2nc(N)nc(Nc3ccccc3)n2)C1 (stereo not shown) | -6.04%

Structure (SMILES) | hERG current change (%, negative = inhibition) at 10uM
CCN(CC)CCCNc1nc(SC)nc2sc3c(c12)CCN(C)C3 | 11%
Cc1ccc(N2C(=O)CC(N3CCN(C4CCc5ccccc5C4)CC3)C2=O)cc1 (stereo not shown) | -75.1%
COc1ccc(C[C@@H]2CN3C(=NC[C@@H]3C)N2C[C@H](C)NC(=O)CCC2CCCCC2)cc1 | -67.4%
Cn1c(C2=C(O)CN(c3ccccc3)C2=N)nc2ccccc21 | -13.2%
COc1cc(CN2CCN(CCCc3ccccc3)C(CCO)C2)cc(OC)c1O (stereo not shown) | -61.5%
CCN(CC)CCCN(C(=O)c1cccc(C)c1)c1nc(-c2ccc(OC)cc2)cs1 | -78.2%
Clc1cccc(-c2cc3nc4c(c(N5CCOCC5)n3n2)CCCC4)c1 | -6.06%
O=C(CCC1CCN(C(=O)Cc2c(F)cccc2F)CC1)NC1CC1 | 11.9%
COCCNC(=O)CSCc1c(F)cccc1Cl | 3.73%
COc1ccc(NC(=O)COC(=O)c2ccccc2SCC(=O)N2CCCC2)cc1 | -53.9%
CC(C)Cn1nc(C(=O)NCc2ccccc2CN2CCCC2)c2ccccc2c1=O | -38.3%
CCN(CC)S(=O)(=O)c1ccc(Oc2ccc(S(=O)(=O)N(CC)CC)cc2)cc1 | -22.7%
Cc1cc(NC(=O)COC(=O)CSc2nc3cc(Cl)ccc3n2Cc2ccccc2)no1 | -19.9%
O=C(CCc1nnc2ccc(NCc3ccco3)nn12)N1CCN(c2ccc(F)cc2)CC1 | -46.7%
COc1cc(OC)c2nc(C)c3c(c2c1)N(c1ccc(O)cc1)CC3 | -72.1%
O=C(COC(=O)c1ccccc1C(=O)N1CCN(c2ccccc2)CC1)Nc1ccc(F)cc1 | -21.6%
CCCCNC(=O)C1c2ccccc2C(=O)N(c2ccc(OC)cc2)C1c1ccc(OC)cc1 (stereo not shown) | -18.6%
CNC(CC(C)C)C(=O)NC1C(=O)NC(CC(N)=O)C(=O)NC2C(=O)NC3C(=O)NC(C(=O)NC(C(=O)O)c4cc(O)cc(O)c4-c4cc3ccc4O)C(O)c3ccc(c(Cl)c3)Oc3cc2cc(c3OC2OC(CO)C(O)C(O)C2OC2C[C@](C)(N)C(O)C(C)O2)Oc2ccc(cc2Cl)C1O (stereo partly shown) | 9.61%
O=C(CN1CCN(c2ccccn2)CC1)Nc1ccccc1 | -9.4%
CCCN1CCC(NC(=S)Nc2ccc(S(N)(=O)=O)cc2)CC1 | 10.7%

Structure (SMILES) | hERG current change (%, negative = inhibition) at 10uM
Cc1c(CN2CCC(n3nccc3NC(=O)CCc3ccccc3)CC2)cnn1C | 12.6%
COc1ccc(C(=O)NC2CC2)cc1OC1CCN(Cc2ccc(F)cc2F)CC1 | -81.5%
CCOP(=O)(c1ccccc1)c1nc(-c2ccccc2C)oc1N1CCCCC1 (stereo not shown) | 0.633%
CCOC(=O)c1c(C)n(-c2ccc(C)cc2)c2ccc(O)c(CN(C)C)c12.Cl | -74.2%
CCn1c(SCc2ccccc2)nnc1-c1ccc(S(=O)(=O)N2CCCCC2)cc1 | -36.2%
Cc1ccc(S(=O)(=O)Nn2c(C)ccc2C)cc1 | 15.3%
CCN(C(=S)NCCOC)c1cccc2ccccc12 | 8.8%
CC#CC[N+](C)(C)CCCCCCCCCC.[Br-] | -48.8%
CNC(=O)Nc1ccc(Cl)cc1 | 7.56%
COc1ccc(CN2CCc3c([nH]c4ccccc34)C2)c(OC)c1C | -62.4%
CN(C)c1ccc(C(=S)N2CCCCCC2)cc1 | -5.79%
COc1ccc(CCNC(=O)CCc2nc3sc4c(c3c(=O)[nH]2)CCCC4)cc1 | 9.78%
Cc1oc(-c2ccccc2Cl)nc1CS(=O)CC(=O)NC1CC1 (stereo not shown) | 7.58%
CC(C)OCCCNC(=O)c1ccc2c(=O)n(Cc3ccc4c(c3)OCO4)c(=S)[nH]c2c1 | 21.3%
COc1ccccc1NC(=O)/C=C/c1ccc2c(c1)OCO2 | -8.32%
CSc1ncc(CN2CCC(C(=O)Nc3cccc(-c4cscn4)c3)CC2)cn1 | -35.7%
CCOc1ccc(Nc2oc(Cc3ccccc3)nc2C#N)cc1 | -1.96%
CCOC(=O)Cn1c(S(=O)(=O)Cc2ccc(F)cc2)nc(-c2ccccc2)c1-c1ccccc1 | -7.15%
